From PubChem
D2 ag-1 – HTS Assay for Allosteric Agonists of the Human D2 Dopamine Receptor: Primary Screen for Agonists; D(2) dopamine receptor (Homo sapiens), P14416; HEK293 T-REx D2 cells, calcium flux agonist mode; activation, % at 2 µM; 340,000 tested, 0.53% active; AID 485358, 2010;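 active = activation over 3 SD above normal in the single-dose calcium agonist read, cut at about 30% in these data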; also: 0% is about no effect
Target sequence (P14416 whole entry, looked up): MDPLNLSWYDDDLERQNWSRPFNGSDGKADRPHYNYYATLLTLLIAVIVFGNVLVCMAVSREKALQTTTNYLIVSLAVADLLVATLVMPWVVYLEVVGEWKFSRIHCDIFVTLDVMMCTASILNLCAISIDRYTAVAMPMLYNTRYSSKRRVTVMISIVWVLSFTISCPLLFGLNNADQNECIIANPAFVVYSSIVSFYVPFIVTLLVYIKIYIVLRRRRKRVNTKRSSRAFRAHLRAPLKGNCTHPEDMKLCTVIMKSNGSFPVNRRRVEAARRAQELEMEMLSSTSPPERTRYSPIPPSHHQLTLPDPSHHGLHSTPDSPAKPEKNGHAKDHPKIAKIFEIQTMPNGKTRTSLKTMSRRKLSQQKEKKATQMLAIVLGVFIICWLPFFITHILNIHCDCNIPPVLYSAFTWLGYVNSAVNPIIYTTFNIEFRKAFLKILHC
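In this primary screen, compounds producing a positive calcium signal within 180 s of addition to tetracycline-induced, force-coupled HEK293 Trex D2 cells are flagged; cells are dye-loaded with a no-wash calcium kit beforehand.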
D2 PAM-1 – Beta-Arrestin HTS for Positive Allosteric Modulators of the Human D2 Dopamine Receptor: Potentiators; 360,000 tested, 0.23% active; DiscoveRx D2 beta-arrestin cells, luminescence, 90 min; 100% = 57 uM dopamine signal; AID 624464, 2012; D(2) dopamine receptor (Homo sapiens), P14416; potentiation, % (concentration not given with the values); in the data active = potentiation above about 50%; inconclusive = mostly about 30% to 49%
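D2 cells co-treated with compound plus 50 nM dopamine (EC20) for 90 min at 37 deg C to detect potentiation. Beta-arrestin recruitment was read as enzyme-fragment luminescence after 1 h at ambient temperature. Full response was set by 57 uM dopamine.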
D2 ag-2 – Beta-Arrestin HTS for Positive Allosteric Modulators of the Human D2 Dopamine Receptor: Agonists. 360,000 tested, 0.084% active. DiscoveRx PathHunter D2 beta-arrestin, luminescence, 90 min; 100% = 57 uM dopamine signal. D(2) dopamine receptor (Homo sapiens), P14416. activation, % (concentration not given with the values); in the data active = activation above about 40%; inconclusive = between about 15% and that limit
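Agonist mode: compounds alone added to overnight-plated D2 PathHunter cells for 90 min at 37 C, with 57 uM final dopamine (EC100) defining full response. Beta-arrestin recruitment detected by chemiluminescent reagent, read after 1 h at ambient temperature.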
D2 PAM-2 – HTS Assay for Positive Allosteric Modulators of the Human D2 Dopamine Receptor: Primary Screen for Potentiators | 340,000 tested, 0.34% active | HEK293 T-REx D2, calcium flux, EC20 dopamine potentiation | AID 485347, 2010 | potentiation, % at 10 µM | D(2) dopamine receptor (Homo sapiens), P14416;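 active = potentiation over 3 SD above the plate norm, cut at about 30% in these data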; also: 0% is about no effect
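Potentiation of an EC20 dopamine calcium response is measured in a force-coupled, tetracycline-inducible Hek293 Trex D2 line. Compound-only kinetic reads over 180 s flag agonists before dopamine addition.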
LDHA block – qHTS assay for inhibitors of human lactate dehydrogenase. L-lactate dehydrogenase A chain (Homo sapiens), P00338. purified LDHA, NADH/diaphorase-resazurin fluorescence; stronger effect = lower value. activity change, % (values are at about 110 or 230 µM). 480,000 tested, 0.15% active. AID 1347041, 2019; in the data active = activity change below about -30%; inconclusive = mostly about -25% to -30%;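 also: plate controls were DMSO wells for no effect and wells without enzyme for full effect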
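Resorufin fluorescence (ex540/em590), read at 0 and 20 min after diaphorase/resazurin addition, reports the NADH left after a 5 min room-temperature reaction of 2 nM human LDH5 with 0.06 mM NADH and 0.2 mM pyruvate.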
D2 antagonist – HTS Assay for Allosteric Antagonists of the Human D2 Dopamine Receptor: Primary Screen for Antagonists; inhibition, % at 10 µM; HEK293 TREx D2 cells, calcium flux, dopamine EC80; AID 485344, 2010; 340,000 tested, 2% active; D(2) dopamine receptor (Homo sapiens), P14416; in the data active = inhibition above about 30%; inactive = below that, where a call was filed; also: 0% is about no effect
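Dopamine at EC80 is the agonist stimulus; test compounds precede it by 180 s. Calcium flux read kinetically in a force-coupled, inducible HEK293 T-REx D2 cell line.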
Active calls of the source: *; ? = inconclusive; . = not tested or not shown. The list is not random: actives were taken first. Their share in the collection is about 2.1%.

SMILES	D2 ag-1	D2 PAM-1	D2 ag-2	D2 PAM-2	LDHA block	D2 antagonist
NC(=O)c1cc(S(=O)(=O)N2CC=C(c3ccccc3)CC2)cs1	8.3	-6.0	-1.4	-2.1	-2.0	-4.7
CCN(CC(=O)NC(N)=O)Cc1ccccc1C	.	.	.	.	-4.5	.
CN1/C(=C\C=C(/C#N)C(=O)Nc2ccccc2F)C(C)(C)c2ccccc21	62.3*	-2.7	-4.2	-4.5	-2.3	3.5
Cc1cc(C)c(NC(=O)CSc2ncc(CO)n2CC(=O)NC2CC2)c(C)c1	.	.	.	.	4.5	.
CCOC(=O)C1CCN(C(=O)CCc2c(C)nc3cc(-c4ccccc4)nn3c2C)CC1	-0.1	-5.8	-2.6	5.7	3.0	0.1
CCc1nnc(NC(=O)c2ccc(COc3ccc(C)cc3)o2)s1	0.6	-0.2	-3.0	0.0	3.5	30.2*
Cc1ccc(NC(=O)CN2CCN(c3ccccc3F)CC2)cc1F	-2.6	.	.	-28.5	2.0	.
CC(C)C1Oc2ccccc2N(CC(=O)N2CCOCC2)C1=O (stereo not given)	0.1	2.8	-2.2	-0.7	-4.9	37.9*
COc1ccc(Cl)cc1S(=O)(=O)n1cnc2ccccc21	-0.5	12.5	-4.2	12.1	-2.5	79.0*
Cn1nc(C(=O)NCc2cccc(Cl)c2)c2ccccc2c1=O	.	.	.	.	-18.3	.
O=C(O)CC1SC(=Nc2ccccc2)N(c2ccccc2)C1=O (stereo not given)	0.9	1.1	-0.3	0.5	-2.8	42.6*
O=C(O)C1CCN(C(=O)CSc2nnc(-c3ccccc3F)n2C2CCCC2)CC1	.	.	.	.	9.9	.
CC1Cc2ccccc2N1C(=O)CSc1nnc2n1C(C)(C)Cc1ccccc1-2 (stereo not given)	-1.1	-12.5	-2.6	34.2*	-2.6	1.1
CCN1CCN(CCCNC(=O)CCc2nc(-c3ccc(OC)cc3)no2)CC1	0.6	-2.4	-2.5	-14.6	-3.3	-9.9
N#Cc1c(NC(=O)/C=C/c2ccco2)sc2c1CCCC2	0.1	-34.5	-4.9	-21.7	5.3	57.3*
C1=CC2CC1CC2CN1CCN(Cc2ccccc2)CC1 (stereo not given)	0.2	-47.9	-3.8	9.8	-31.6*	-20.5
Cc1cccc(/C(N)=N/OC(=O)c2ccco2)c1	0.5	56.1*	12.6	-3.9	-2.4	1.1
CCNC(=O)NC(=O)C(C)OC(=O)c1cc(-c2cccs2)nc2ccccc12 (stereo not given)	.	.	.	.	-2.2	.
CCOC(=O)CNC(=O)c1cc(-c2ccccc2)nc2ccccc12	.	.	.	.	10.2	.
O=C(c1ccc(Cl)cc1)C1CCN(Cc2ccccc2)CC1	-0.9	-77.7	-2.8	-28.8	0.2	81.2*
CCOC(=O)c1cc2n(c1/N=C/N(C)C)-c1ccccc1C2=O	35.6*	-3.9	-3.6	4.0	-2.4	14.9
C=C(C)CNC(=S)NNC(=S)NC1CCCC(C)C1C (stereo not given)	.	.	.	.	-6.3	.
COc1ccc(S(=O)(=O)N2CCN(CC(O)CN3CCOCC3)CC2)cc1 (stereo not given)	0.0	-3.4	-3.8	19.8	-8.5	-9.8
CCOc1ccc(N2CC(C(=O)NCc3ccc4c(c3)OCO4)CC2=O)cc1 (stereo not given)	-0.2	-16.4	-4.0	4.6	-10.3	36.0*
CCCCCCn1c(=O)[nH]c2nc3cc(N)ccc3nc2c1=O	84.9*	59.9*	5.9	2.7	22.0	32.0*
SMILES	D2 ag-1	D2 PAM-1	D2 ag-2	D2 PAM-2	LDHA block	D2 antagonist
CC(=O)NCC1CCCN(Cc2cn(-c3ccccc3F)nc2-c2cc(C)sc2C)C1 (stereo not given)	-0.7	-32.3	-2.8	1.9	-1.3	-17.9
COc1ccc(S(=O)(=O)N(CC(=O)Nc2ccc(C)cc2)c2ccc(C)cc2)cc1OC	1.3	.	.	-2.3	-0.2	.
C=CCC1(O)C(=O)N2C(=C1C(=O)N1CCOCC1)c1ccccc1CC2(C)C (stereo not given)	0.6	-6.1	-2.1	-6.7	-7.7	44.8*
Clc1ccc(OCCOCCN2CCCCC2)c(Br)c1	0.9	6.0	1.5	-24.5	0.0	76.9*
Cc1ccc2c(c1)C(c1ccc(F)cc1)N(C(=O)Cc1cccc3ccccc13)CC(=O)N2 (stereo not given)	.	.	.	.	-1.5	.
CN1CCN(C(NC(=O)c2cccs2)C(=O)c2ccccc2)CC1 (stereo not given)	.	.	.	.	-5.3	.
CN1CCN(C2=Nc3cc(F)ccc3Cc3ccccc32)CC1	1.0	.	.	-26.2	.	32.9*
C=CCNc1oc(/C=C/c2cccc(OC)c2)nc1C#N	.	.	.	.	4.5	.
NC(=O)c1c(NC(=O)Cc2ccccc2)sc2c1CCN(Cc1ccccc1)C2	0.6	-10.8	2.7	-18.5	-3.5	47.4*
S=C(NCc1ccc(Cl)cc1)Nc1ccc(Cl)c(Cl)c1	.	.	.	.	4.2	.
C=CCNC(=S)NNC(=O)C(CCC(C)C)CC(C)O (stereo not given)	-0.1	2.4	2.0	-11.6	-6.0	45.4*
CC(C)Oc1ccc(N2CC(C(=O)Nc3ccccc3F)CC2=O)cc1 (stereo not given)	-0.7	-17.9	0.5	-0.6	-7.9	-3.6
Cc1ccc(S(=O)(=O)N(C)C)cc1NC(=O)C1CCCN(C(=O)c2ccc(Cl)cc2)C1 (stereo not given)	-0.3	-2.5	-3.3	-0.9	-3.2	31.2*
COc1cccc(-c2nn(C)c3sc(C(=O)NCCCN(C)Cc4ccccc4)cc23)c1	-2.3	-35.6	6.7	-22.9	-6.4	33.2*
COc1ccccc1N1CCN(CCC(=O)Nc2cccc(Cl)c2)CC1	36.0*	-26.1	-1.6	-39.0	-0.9	96.2*
Fc1ccc(CCNC(=S)Nc2ccc(F)c(Cl)c2)cc1	.	-12.1	1.0	.	-5.7	.
COC(=O)c1ccc(C)c(NC(=O)Cc2ccc(OC)cc2OC)c1	.	.	.	.	-0.2	.
CCCNC(=O)CSC1=N/C(=C/c2ccc(F)cc2)C(=O)N1CC	-0.4	-12.9	-1.9	8.9	-8.2	35.0*
